Records with an inconclusive call do not appear. The source holds several records for some structures; these can differ, active in one and inactive in another. The source made the active and inactive calls. Rule for the calls, unless noted: active = hit-call score of the fitted dose curve at least 0.9, where 1 is the maximum; inactive = score below 0.9.
Experiments:
[1] = CCTE_Shafer_MEA_dev_mutual_information_norm: CCTE's Neural Network Formation Assay for Mutual Information Normalization, Shafer Lab (AID 2284091);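 for AC50: mutual information between electrodes summarised as area under curve across four recording days; potency is for a decrease in mutual information relative to DMSO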
Method in brief: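 Rat cortical cultures, 48-well MEA, continuous exposure DIV 0–12 with full media/compound change DIV 5 and 9. Readout: inter-electrode mutual information, AxIS adaptive spike detection; AUC across DIV 5/7/9/12 recordings; DMSO baseline, negative fitting direction.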

[2] = CCTE_Shafer_MEA_dev_correlation_coefficient_mean: CCTE's Neural Network Formation Assay for Mean Correlation Coefficient, Shafer Lab (AID 2284093);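 for AC50: well mean pairwise spike train correlation integrated as AUC over recording days 5 to 12; potency fitted for loss of correlation relative to DMSO vehicle wells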
Method in brief: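 Read-out: well-mean correlation coefficient of spike trains between electrode pairs, collapsed over four recording days as trapezoidal area-under-the-curve. Developing rat cortical neuron networks grown on MEAs received test chemical continuously from plating.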

[3] = CCTE_Shafer_MEA_acute_LDH: CCTE's Lactate Dehydrogenase Assay for Cytotoxicity in the Neural Acute Assay, Shafer Lab (AID 2284086; active = hit-call score of the fitted dose curve at least 0.9, where 1 is the maximum;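 note: active means LDH release rises above DMSO vehicle level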)
Method in brief: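 Primary rat cortical neurons on 48-well MEA plates, treated on day 13 or 15 post-plating. After the 40-min recording with compound, medium LDH release was read by absorbance at 490 nm. Gain of signal was fitted against DMSO negative control.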

[4] = CCTE_Mundy_HCI_Cortical_Synap_Neur_Matur_NeuriteSpotCountPerNeuriteLength: CCTE's Synaptogenesis and Neurite Maturation Assay in rat cortical cells for Neurite Spot Count per Neurite Length, Mundy Lab (AID 2284210)
Method in brief: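 Rat primary cortical cultures, glia arrested with AraC at DIV 5, were dosed with media change at DIV 7 and fixed at DIV 12. Synaptophysin puncta per MAP2-labelled neurite length were quantified by high-content imaging versus DMSO.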

[5] = CCTE_Mundy_HCI_Cortical_Synap_Neur_Matur_BPCount: CCTE's Synaptogenesis and Neurite Maturation Assay in rat cortical cells for Branch Point Count, Mundy Lab (AID 2284211)
Method in brief: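 Branch point number is quantified by automated imaging of fluorescently labelled neurites and synapses in rat primary cortical neurons exposed from DIV 7 to DIV 12. Activity is analysed relative to DMSO negative control.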

[6] = CCTE_Mundy_HCI_Cortical_NOG_NeuriteCount: CCTE's Neurite Outgrowth Assay in rat cortical cells for Neurite Count, Mundy Lab (AID 2284212);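 note: cells fixed about two days after chemical exposure began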
Method in brief: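 Neurite number per cell from high-content imaging of betaIII-tubulin immunostaining, with Hoechst nuclear counterstain.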

[7] = CCTE_Mundy_HCI_Cortical_NOG_NeuriteLength: CCTE's Neurite Outgrowth Assay in rat cortical cells for Neurite Length, Mundy Lab (AID 2284213);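 for AC50: neurites imaged about 48 to 50 h after chemical exposure began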
Method in brief: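 Neurite length was read by high-content imaging of βIII-tubulin-labelled neurites in rat primary cortical cultures. Activity was fitted relative to DMSO.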

[8] = CCTE_Mundy_HCI_Cortical_Synap_Neur_Matur_NeuriteLength: CCTE's Synaptogenesis and Neurite Maturation Assay in rat cortical cells for Neurite Length, Mundy Lab (AID 2284214)
Method in brief: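 Rat primary cortical cells were plated, treated with AraC at DIV 5 to arrest glial growth, then chemical-dosed with media change at DIV 7 through DIV 12. Fixed cells stained for MAP2, synaptophysin and Hoechst; neurite length quantified by high-content imaging.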

[9] = CCTE_Mundy_HCI_Cortical_Synap_Neur_Matur_NeuriteSpotCountPerNeuron: CCTE's Synaptogenesis and Neurite Maturation Assay in rat cortical cells for Neurite Spot Count per Neuron Count, Mundy Lab (AID 2284215)
Method in brief: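 Rat primary cortical cells received AraC at DIV 5, then chemicals with a media change at DIV 7, and were fixed at DIV 12. Synaptophysin puncta on MAP2-stained neurites per neuron were counted by high-content imaging, fitted relative to DMSO.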

[10] = CCTE_Mundy_HCI_Cortical_Synap_Neur_Matur_SynapseCount: CCTE's Synaptogenesis and Neurite Maturation Assay in rat cortical cells for Synapse Count, Mundy Lab (AID 2284218)
Method in brief: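 Rat primary cortical cells in 96-well plates received AraC at DIV 5 and were dosed with chemicals at DIV 7 with media change, through DIV 12 (288.33 h). Synapses per neuron counted by high-content imaging of MAP2/synaptophysin/Hoechst staining, versus DMSO baseline.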

[11] = CCTE_Mundy_HCI_hN2_NOG_NeuriteCount: CCTE's Neurite Outgrowth Assay in human hN2 cells for Neurite Count, Mundy Lab (AID 2284219; active = hit-call score of the fitted dose curve at least 0.9, where 1 is the maximum)
Method in brief: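 In this morphology assay, hNP1-derived neurons received test chemical 2 h post-plating and were fixed two days later in warm paraformaldehyde/sucrose containing Hoechst 33342. Neurites, labelled by rabbit anti-βIII-tubulin (1:800) and Alexa Fluor-488 (1:500), were counted automatically.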

[12] = CCTE_Mundy_HCI_hN2_NOG_NeuriteLength: CCTE's Neurite Outgrowth Assay in human hN2 cells for Neurite Length, Mundy Lab (AID 2284220; active = hit-call score of the fitted dose curve at least 0.9, where 1 is the maximum)
Method in brief: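 Using βIII-tubulin immunofluorescence and Hoechst nuclear counterstain, this component quantifies neurite length in hNP1-derived neurons.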

[13] = CCTE_Mundy_HCI_hN2_NOG_NeuronCount: CCTE's Neurite Outgrowth Assay in human hN2 cells for Neuron Count, Mundy Lab (AID 2284221; active = hit-call score of the fitted dose curve at least 0.9, where 1 is the maximum)
Method in brief: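 Read-out is the number of betaIII-tubulin-positive neurons imaged by automated high-content analysis, with DMSO as negative control.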

[14] = CCTE_Mundy_HCI_Cortical_Synap_Neur_Matur_NeuriteCount: CCTE's Synaptogenesis and Neurite Maturation Assay in rat cortical cells for Neurite Count, Mundy Lab (AID 2284222)
Method in brief: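 Chemical exposure runs DIV 7–12 in rat cortical cultures, glia suppressed by AraC at DIV 5; measurement is at DIV 12. Imaging-derived neurite counts are fitted against DMSO baseline.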

[15] = IUF_NPC1b_proliferation_BrdU_72hr: Leibniz Research Institute for Environmental Medicine (IUF) 72-hour Neural Progenitor Cell Bromodeoxyuridine (BrdU) Proliferation Assay (NPC1b) (AID 2284207)
Method in brief: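 hNPC spheres (primary, GW 16-19 fetal cortex), single sphere/well, EGF+FGF medium; 72 h compound, no renewal; BrdU pulse last 16 h; luminescent ELISA; activity vs DMSO baseline; growth-factor withdrawal as positive control.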

[16] = IUF_NPC1a_proliferation_area_72hr: Leibniz Research Institute for Environmental Medicine (IUF) 72-hour Neural Progenitor Cell Proliferation Area Assay (NPC1a) (AID 2284208)
Method in brief: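 Read-out: increase in sphere area over 72 h by automated phase-contrast imaging, fitted in positive direction versus DMSO baseline. One hNPC sphere (0.25-0.35 mm) per well in EGF/FGF medium; growth-factor withdrawal served as positive control.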

[17] = IUF_NPC1_viability_72hr: Viability Assessment at 72 hours in the Leibniz Research Institute for Environmental Medicine (IUF) Neural Progenitor Cell Proliferation Assay (NPC1) (AID 2284209)
Method in brief: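 Human fetal-cortex neural progenitor spheres (0.25–0.35 mm, one per well) grown in EGF/FGF proliferation medium at 37C, pH 7.2-7.6, exposed 72 h without renewal; viability read as alamar blue resazurin-to-resorufin fluorescence relative to DMSO.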

[18] = TAMU_PeakParms_SingleDonor1434_Chronotropy: Texas A&M University (TAMU) 1.5-hr Human Induced Pluripotent Stem Cell (iPSC)-derived Cardiomyocytes Calcium (Ca+2) Flux Assay for Cardiotoxicity: Chronotropy (changes in peak frequency) (AID 2284217); conditions: actives raise or lower the signal
Method in brief: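 Beat frequency of single-donor iPSC cardiomyocytes was recorded through a calcium-sensitive dye 1.5 hours after exposure to four concentrations up to 100 uM. An EC05 point of departure was derived.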

[19] = UKN2_HCS_IMR90_neural_migration: University of Konstanz (UKN) Leist Lab Neural Crest Cell Migration Assay in human induced IMR90 Pluripotent Stem Cells (UKN2) (AID 2284204); conditions: actives raise or lower the signal
Method in brief: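 iPSC-derived IMR90 neural crest cells on PLO/laminin/fibronectin were seeded around silicone stoppers; after stopper removal, migration in N2-S medium with EGF and FGF ran 24 h before 24 h chemical exposure. Calcein-AM/Hoechst high-content imaging; bidirectional fit versus DMSO.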

[20] = UKN4_HCS_LUHMES_neurite_outgrowth: University of Konstanz (UKN) Leist Lab Neurite Outgrowth Assay in human LUHMES cells (UKN4) (AID 2284206); conditions: actives raise or lower the signal
Method in brief: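 LUHMES neuronal precursors differentiated 2 days, replated without cAMP/GDNF, then exposed to chemicals for 24 h. Neurite area imaged by high-content microscopy after calcein-AM staining; Hoechst H-33342 marks viability. Bidirectional fit versus DMSO.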

Measured: AC50

O=C(F)C(F)(F)C(F)(F)C(F)(F)C(F)F
inactive: [1] | [2]

Oc1ccc(Cc2ccccc2O)cc1
inactive: [3]

O=CC(F)(F)C(F)(F)C(F)(F)C(F)F
inactive: [1] | [2]

CN(Cc1cnc2nc(N)nc(N)c2n1)c1ccc(C(=O)N[C@@H](CCC(=O)O)C(=O)O)cc1
inactive: [4] | [6] | [7] | [9] | [10] | [11] | [12] | [13] | [14]
active: [1] 19.1 nM | [2] 0.0189 µM | [5] 44.9 nM | [8] 0.0328 µM

O=C(OC(=O)C(F)(F)C(F)(F)F)C(F)(F)C(F)(F)F
inactive: [1] | [2]

FC(F)=C(F)C(F)(F)C(F)(F)C(F)(F)C(F)F
inactive: [1] | [2]

COC(=O)C(F)(F)C(F)(F)C(F)(F)F
inactive: [1] | [2]

Oc1c(Cl)cc(Cl)cc1Sc1cc(Cl)cc(Cl)c1O
inactive: [3]

CC(=O)Nc1ccc(O)cc1
not listed: [5] | [6] | [13] | [14] | [19] | [20]
inactive: all other assays above

O=C1NS(=O)(=O)c2ccccc21
not listed: [5] | [13] | [14] | [19] | [20]
inactive: all other assays above

O=C(CC(=O)C(F)(F)C(F)(F)C(F)(F)F)c1cccs1
active: [2] 7.75 µM
inactive: [1]

CN(C)CCOC(c1ccccc1)c1ccccc1
inactive: [3] | [1]
active: [2] 15.5 µM

O=P(O)(O)CCC(F)(F)C(F)(F)C(F)(F)C(F)(F)C(F)(F)C(F)(F)F
inactive: [1] | [2]

O=C(C=C(O)C(F)(F)F)C(F)(F)F
inactive: [1] | [2]

OCC(CO)(CBr)CBr
inactive: [3]

Nc1ccn([C@@H]2O[C@H](CO)[C@@H](O)C2O)c(=O)n1 (stereo partly drawn)
active: [1] 74.4 nM | [2] 0.0919 µM | [7] 5.88 µM | [8] 17.1 µM | [9] 15.9 µM | [10] 16 µM | [13] 1.47 µM
inactive: [19] | [20] | [4] | [11] | [12]

O=CC(F)(F)C(F)(F)C(F)(F)F
inactive: [1] | [2]

NC(C(F)(F)F)C(F)(F)F
inactive: [1] | [2]

CN(CCO)S(=O)(=O)C(F)(F)C(F)(F)C(F)(F)C(F)(F)C(F)(F)C(F)(F)C(F)(F)C(F)(F)F
inactive: [1] | [2]

O=C(F)C(F)(F)C(F)(F)C(F)(F)C(=O)F
inactive: [1] | [2]

CC(C)c1c(C(=O)Nc2ccccc2)c(-c2ccccc2)c(-c2ccc(F)cc2)n1CC[C@@H](O)C[C@@H](O)CC(=O)O
active: [1] 7.93 nM | [2] 0.00805 µM | [15] 1.7 µM | [4] 6.94 µM | [5] 779 nM | [6] 158 nM | [7] 0.145 µM | [8] 2.82 µM | [9] 3.05 µM | [10] 3.58 µM | [14] 3.35 µM
inactive: [19] | [16] | [17]

O=C(O)C(F)(F)OC(F)(F)C(F)(F)OC(F)(F)C(F)(F)OC(F)(F)C(F)(F)C(F)(F)C(F)(F)F
inactive: [1] | [2]

COC(=O)C(F)(F)C(F)(F)C(F)(F)C(F)(F)C(F)(F)F
inactive: [1] | [2]

O=C(O)CCC(F)(F)C(F)(F)C(F)(F)C(F)(F)C(F)(F)F
inactive: [1] | [2]

FCOC(C(F)(F)F)C(F)(F)F
inactive: [1] | [2]

O=P(O)(O)CCC(F)(F)C(F)(F)C(F)(F)C(F)(F)C(F)(F)C(F)(F)C(F)(F)C(F)(F)F
active: [1] 4310 nM | [2] 6.27 µM

OCC(F)(F)C(F)(F)C(F)(F)C(F)(F)C(F)(F)C(F)(F)C(F)(F)C(F)(F)C(F)(F)C(F)(F)C(F)(F)F
inactive: [1] | [2]
active: [1] 4610 nM | [2] 8.06 µM

CCCCCCCCCCCC
inactive: [3]

C=CC(F)(F)C(F)(F)C(F)(F)C(F)(F)F
inactive: [1] | [2]

O=C(CCCN1CCC(O)(c2ccc(Cl)cc2)CC1)c1ccc(F)cc1
inactive: [3] | [19] | [15] | [16] | [17]
active: [1] 163 nM | [2] 1.74 µM | [20] 13.1 µM | [4] 50 µM | [7] 6.16 µM | [8] 21.2 µM | [9] 17.8 µM | [10] 18.4 µM | [11] 37.9 µM | [12] 22.4 µM | [13] 20.3 µM

CCCCc1oc2ccccc2c1C(=O)c1cc(I)c(OCCN(CC)CC)c(I)c1
inactive: [3]

N=C(N)c1ccc(OCCCCCOc2ccc(C(=N)N)cc2)cc1
inactive: [3]

Source: PubChem BioAssay (EPA / NIEHS)
